Screening results from PubChem BioAssay.
FBA Mtb inh – inhibitors of M. tuberculosis fructose-bisphosphate aldolase. P9WQA3. purified M. tuberculosis FBA, fluorescence read-out. inhibition, % at 1 µM. actives 2.3% (n = 360,000); in the data active means inhibition above about 27%;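 further: 0% = vehicle and 100% = reference inhibitor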
Target sequence (P9WQA3 whole entry, looked up): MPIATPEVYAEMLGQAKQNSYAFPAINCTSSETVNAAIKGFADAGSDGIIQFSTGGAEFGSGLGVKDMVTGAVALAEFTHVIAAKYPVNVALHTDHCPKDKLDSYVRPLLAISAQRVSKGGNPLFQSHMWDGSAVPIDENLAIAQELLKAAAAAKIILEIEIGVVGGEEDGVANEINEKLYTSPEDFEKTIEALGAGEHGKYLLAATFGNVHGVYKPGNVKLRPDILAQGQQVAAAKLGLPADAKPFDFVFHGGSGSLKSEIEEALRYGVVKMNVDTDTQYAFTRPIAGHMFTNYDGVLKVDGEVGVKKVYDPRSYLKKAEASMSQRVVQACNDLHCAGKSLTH
Vc quorum ag – inducers of Vibrio cholerae quorum light production without autoinducers; V. cholerae BH1578 lux reporter, luminescence, 6 h; activation, % at 18.7 µM; actives 0.16% (n = 350,000); AID 588436; in the data active means activation mostly above about 9.7%, no sharp cut-off
GDH-TPI inh – inhibits GDH-TPI coupling enzymes, artifact for Mtb FBA screen | GDH-TPI coupled enzyme counterscreen, NADH absorbance | inhibition, % at 4.8 µM | actives 1.2% (n = 360,000) | AID 588335;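 further: 0% = DMSO wells and 100% = wells lacking the enzyme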
CCHF vOTU inh-1 – CCHFV vOTU protease inhibition; Pep-AMC fluorescence; AID 651958; inhibition, % at 11.5 µM; actives 0.55% (n = 370,000); further: 0% = vehicle wells with enzyme and 100% = no enzyme wells
CCHF vOTU inh-2 – confirmation of CCHF virus vOTU protease inhibitors | inhibition, % at 11.5 µM | shares compounds with CCHF vOTU inh-1 | Recombinant CCHFV vOTU, Pep-AMC fluorescence | actives 17% (n = 1,900)
* = called active by the depositor; i = inactive; / = no result shown. The list is not random: actives were taken first. Their share in the collection is about 3.9%. Unless noted, no stated cut-off is given here; in the data, active means inhibition above about 30%; inactive means the rest.

SMILES	FBA Mtb inh	Vc quorum ag	GDH-TPI inh	CCHF vOTU inh-1	CCHF vOTU inh-2
Cc1ccc(C)c(-c2ccc(=O)n(Cc3c(F)cccc3Cl)n2)c1	1	-1	-3	13	/
CCOc1ccc(/C=N/NC(=O)c2cc3c(OC)cc(OC)cc3[nH]2)cc1OC	5	2	30	-4	/
COCCCNC1=C(Cl)C(=O)c2ccccc2C1=O	-1	i	6	12	/
O[C@H](COc1cccc(Cl)c1)CN1CCC(C(O)(c2ccccc2)c2ccccc2)CC1	/	/	/	9	/
COc1ccccc1CN1CC(C(=O)NCCCCc2ccccn2)CCC1=O (stereo not given)	0	0	4	0	/
COc1ccc(Nc2nc3c(c(=O)n(C)c(=O)n3C)n2CCO)cc1	-3	i	8	-8	/
Cc1ccc(SCc2ccc(C(=O)NCc3cccnc3)cc2)cc1	-2	0	2	13	/
C/C(=N\NC(=O)c1cc(O)ccc1O)c1cccc(NC(=O)c2cccc(Cl)c2)c1	1	/	2	32*	-3
COc1ccccc1C(=O)NCC1(c2ccccc2)CCCC1	4	0	-1	3	/
O=C(/C=C/c1ccc([N+](=O)[O-])s1)N1CCCCC1	-3	0	16	32*	32*
CN(C)N1C(N)=C(C#N)C(c2ccccc2)C2=C1CC(C)(C)CC2=O (stereo not given)	1	i	20	12	/
COc1cccc(C=NNc2nnc(NN=Cc3cccc(OC)c3OC)c3ccccc23)c1OC	-1	1	22	2	/
Cc1ccc(NC(=O)c2c(C)nn(-c3ccccc3)c2Cl)c(C)c1	-4	-1	9	4	/
O=c1[nH]n2c(=O)c3c([nH]c2c1N=Nc1cccc(C(F)(F)F)c1)CCCC3	-17	0	10	44*	13
Cc1ccc(C)c(N2CCN(C(=O)CCc3nc(-c4ccccc4C)no3)CC2)c1	-2	-4	6	36*	4
O=C1C=C(O)c2[nH]c(=O)ccc2C1=O	1	i	17	95*	67*
Cn1c(=O)c2c(nc(Cc3ccc(N)cc3)n2C)n(C)c1=O	0	0	4	-11	/
CC1=C(C(=O)N(C)C)CC(CC(=O)NCc2cccc3ccccc23)C(=O)N1CCCN1CCCC1=O (stereo not given)	2	0	7	36*	-22
C/C(=N/NC(=O)CNC(=O)c1ccccc1)c1ccc(C)cc1	-6	0	0	-9	/
CC(C)(C)OC[C@H](NC(=O)c1[nH]cnc1C(=O)Nc1ccccc1F)C(=O)OC(C)(C)C	-2	0	-3	35*	22
COc1cccc(Nc2cc(N3CCOCC3)c3nonc3c2[N+](=O)[O-])c1	8	i	2	0	/
C=CCc1cccc(C=Nc2ccc(Br)cc2)c1O	1	i	7	2	/
Cc1ccc(O)c(N=CC2=C(O)c3ccccc3C2=O)c1	-3	i	20	31*	10
CC(=O)Nc1c([N+](=O)[O-])cc2c3c(cccc13)CC2	2	/	/	33*	-16
CC(=O)c1sc(=S)n(-c2ccc(Cl)cc2)c1C	0	i	11	-2	/
SMILES	FBA Mtb inh	Vc quorum ag	GDH-TPI inh	CCHF vOTU inh-1	CCHF vOTU inh-2
CC(=O)Nc1ccc(S(=O)(=O)Nc2ccccc2N2CCOCC2)cc1	6	1	5	5	/
C#CCNC(=O)C[C@@H]1C[C@@]2(C(=O)OCC)CCCC=C2N(CCCCCCCC)C1=O	/	/	/	31*	15
O=c1c(C=NCc2cccnc2)c(C(F)(F)F)[nH]n1-c1nc2ccccc2s1	0	0	-3	30*	-5
COC(=O)c1ccsc1NS(C)(=O)=O	/	/	/	31*	-19
C=C1CCN(C(C)C(=O)O)S(=O)(=O)c2ccccc21 (stereo not given)	2	i	11	-2	/
CC(C)(C)c1nnc2cccc(Cl)n12	0	0	7	-10	/
C[C@@H]1CN([C@@H](C)CO)S(=O)(=O)c2ccc(Br)cc2O[C@H]1CN(C)C(=O)Nc1ccc(C(F)(F)F)cc1	1	-4	13	22	/
CCOC(=O)C1CCN(Cc2oc(CO)cc(=O)c2O)CC1	-3	5	-3	41*	-13
O=C1NC[C@H](Cc2ccccc2)N(C[C@@H]2CCCN2C[C@H](Cc2ccccc2)N2C[C@H](Cc3ccccc3)N(CC3CCCCC3)C(=O)C2=O)C1=O	1	/	/	30*	3
CC(=O)c1sc2nc(-c3cccs3)ccc2c1N	17	0	19	-5	/
Cc1[nH][nH]c(=O)c1C(c1c(C)[nH][nH]c1=O)c1cn(Cc2ccc(Cl)c(Cl)c2)c2ccccc12	-7	0	7	56*	9
C=CCn1c(O)c(C(CC)=NCCN2CCOCC2)c(=O)[nH]c1=O	1	-11	4	2	/
Cc1ccc2c(COC(=O)c3ccccc3OC(F)F)cc(=O)oc2c1	-3	-7	-3	5	/
CCOc1ccc(S(=O)(=O)NCc2ccco2)c2ccccc12	1	-7	11	32*	-4
N#CC1=C(S)N(c2ccccc2)C(c2ccc(-c3ccc(Cl)c(Cl)c3)o2)NC1=O (stereo not given)	-1	-2	13	47*	30*
CC(C)CC(COCc1cccc(C(F)(F)F)c1)N1CCN(C(=O)c2cccc(C(F)(F)F)c2)CCC1=O (stereo not given)	-2	0	3	30*	26
O=C1C(NS(=O)(=O)c2ccc(Br)cc2)=C(N2CCCCC2)C(=O)c2ccccc21	3	0	7	33*	6
CC(CC(=O)N1CCc2ccccc21)n1cccn1 (stereo not given)	-4	0	-7	35*	-8
CCN(CC)CCCNC1=C(Cl)C(=O)c2ccccc2C1=O	-5	0	4	56*	56*
CC(=O)Nc1ccc(NC2=C/C(=N/S(=O)(=O)c3cccs3)c3ccccc3C2=O)cc1	-2	0	-8	110*	97*
O=C1C2=C(c3ccccc31)[N+](=O)[C@@H]1CCCC[C@@H]1N2[O-]	2	-10	16	74*	27
Cc1cnc(C)c(Nc2nc(C(N)CCc3ccccc3)cs2)n1 (stereo not given)	-3	4	1	-1	/
O=C1OC(Nc2cc(Br)cc3cccnc23)c2ccccc21 (stereo not given)	-1	-1	4	111*	100*
O=S(=O)(Nc1ccn(-c2ccccc2)n1)c1ccc(Br)cc1	-4	-1	4	5	/
CCC1=[N+](CC(=O)c2ccc(C)cc2)CCn2c(C)ccc21	6	0	23	2	/
COc1cc(/C=N/Nc2ccc(Cl)c(C(=O)O)c2)ccc1OC(=O)c1ccco1	4	0	13	1	/
